Measurements from PubChem BioAssay.
Where “and” joins values, the source holds several entries; their conditions need not be identical. Identical values can stand only once. Calls of active or inactive are those of the source.

What was measured:
[1] = small molecules captured by biotinylated probe aFSTL3 – biochemical, small-molecule microarray, fluorescence 635/667, stem cell growth factor project, primary screen (AID 1064); details: higher = more signal;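 also: measures binding of the biotinylated anti-FSTL3 antibody to printed compounds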
[2] = binders from COS7 lysate, DM2A8 probe, primary screen, torsin A project, cell lysate, small-molecule microarray, fluorescence 635/667 (AID 1065); details: higher = more signal, COS7 lysate expressing mutant human TOR1A
[3] = small molecules captured by biotinylated probe aFGF2 – biochemical, small-molecule microarray, fluorescence 635/667, stem cell growth factor project, primary screen (AID 1067); details: higher = more signal;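 also: measures binding of biotinylated aFGF2 protein to printed compounds on slides; z-score merges feature fluorescence and signal-to-noise across triplicate slides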
[4] = small molecules captured by biotinylated probe aFGF10 – biochemical, small-molecule microarray, fluorescence 635/667, stem cell growth factor project, primary screen (AID 1071); details: higher = more signal;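 also: score merges 667 nm spot intensity and signal to noise from triplicate slides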
[5] = biological target: Neurogenic locus notch homolog protein 2 (Homo sapiens) (UniProt Q04721); test: small molecules binding Notch2 protein – biochemical, small-molecule microarray, 635 nm fluorescence, stem cell growth factors, primary screen (AID 1073); details: higher = more signal
Chain of Neurogenic locus notch homolog protein 2 (Homo sapiens) (Q04721 whole entry, looked up, canonical isoform): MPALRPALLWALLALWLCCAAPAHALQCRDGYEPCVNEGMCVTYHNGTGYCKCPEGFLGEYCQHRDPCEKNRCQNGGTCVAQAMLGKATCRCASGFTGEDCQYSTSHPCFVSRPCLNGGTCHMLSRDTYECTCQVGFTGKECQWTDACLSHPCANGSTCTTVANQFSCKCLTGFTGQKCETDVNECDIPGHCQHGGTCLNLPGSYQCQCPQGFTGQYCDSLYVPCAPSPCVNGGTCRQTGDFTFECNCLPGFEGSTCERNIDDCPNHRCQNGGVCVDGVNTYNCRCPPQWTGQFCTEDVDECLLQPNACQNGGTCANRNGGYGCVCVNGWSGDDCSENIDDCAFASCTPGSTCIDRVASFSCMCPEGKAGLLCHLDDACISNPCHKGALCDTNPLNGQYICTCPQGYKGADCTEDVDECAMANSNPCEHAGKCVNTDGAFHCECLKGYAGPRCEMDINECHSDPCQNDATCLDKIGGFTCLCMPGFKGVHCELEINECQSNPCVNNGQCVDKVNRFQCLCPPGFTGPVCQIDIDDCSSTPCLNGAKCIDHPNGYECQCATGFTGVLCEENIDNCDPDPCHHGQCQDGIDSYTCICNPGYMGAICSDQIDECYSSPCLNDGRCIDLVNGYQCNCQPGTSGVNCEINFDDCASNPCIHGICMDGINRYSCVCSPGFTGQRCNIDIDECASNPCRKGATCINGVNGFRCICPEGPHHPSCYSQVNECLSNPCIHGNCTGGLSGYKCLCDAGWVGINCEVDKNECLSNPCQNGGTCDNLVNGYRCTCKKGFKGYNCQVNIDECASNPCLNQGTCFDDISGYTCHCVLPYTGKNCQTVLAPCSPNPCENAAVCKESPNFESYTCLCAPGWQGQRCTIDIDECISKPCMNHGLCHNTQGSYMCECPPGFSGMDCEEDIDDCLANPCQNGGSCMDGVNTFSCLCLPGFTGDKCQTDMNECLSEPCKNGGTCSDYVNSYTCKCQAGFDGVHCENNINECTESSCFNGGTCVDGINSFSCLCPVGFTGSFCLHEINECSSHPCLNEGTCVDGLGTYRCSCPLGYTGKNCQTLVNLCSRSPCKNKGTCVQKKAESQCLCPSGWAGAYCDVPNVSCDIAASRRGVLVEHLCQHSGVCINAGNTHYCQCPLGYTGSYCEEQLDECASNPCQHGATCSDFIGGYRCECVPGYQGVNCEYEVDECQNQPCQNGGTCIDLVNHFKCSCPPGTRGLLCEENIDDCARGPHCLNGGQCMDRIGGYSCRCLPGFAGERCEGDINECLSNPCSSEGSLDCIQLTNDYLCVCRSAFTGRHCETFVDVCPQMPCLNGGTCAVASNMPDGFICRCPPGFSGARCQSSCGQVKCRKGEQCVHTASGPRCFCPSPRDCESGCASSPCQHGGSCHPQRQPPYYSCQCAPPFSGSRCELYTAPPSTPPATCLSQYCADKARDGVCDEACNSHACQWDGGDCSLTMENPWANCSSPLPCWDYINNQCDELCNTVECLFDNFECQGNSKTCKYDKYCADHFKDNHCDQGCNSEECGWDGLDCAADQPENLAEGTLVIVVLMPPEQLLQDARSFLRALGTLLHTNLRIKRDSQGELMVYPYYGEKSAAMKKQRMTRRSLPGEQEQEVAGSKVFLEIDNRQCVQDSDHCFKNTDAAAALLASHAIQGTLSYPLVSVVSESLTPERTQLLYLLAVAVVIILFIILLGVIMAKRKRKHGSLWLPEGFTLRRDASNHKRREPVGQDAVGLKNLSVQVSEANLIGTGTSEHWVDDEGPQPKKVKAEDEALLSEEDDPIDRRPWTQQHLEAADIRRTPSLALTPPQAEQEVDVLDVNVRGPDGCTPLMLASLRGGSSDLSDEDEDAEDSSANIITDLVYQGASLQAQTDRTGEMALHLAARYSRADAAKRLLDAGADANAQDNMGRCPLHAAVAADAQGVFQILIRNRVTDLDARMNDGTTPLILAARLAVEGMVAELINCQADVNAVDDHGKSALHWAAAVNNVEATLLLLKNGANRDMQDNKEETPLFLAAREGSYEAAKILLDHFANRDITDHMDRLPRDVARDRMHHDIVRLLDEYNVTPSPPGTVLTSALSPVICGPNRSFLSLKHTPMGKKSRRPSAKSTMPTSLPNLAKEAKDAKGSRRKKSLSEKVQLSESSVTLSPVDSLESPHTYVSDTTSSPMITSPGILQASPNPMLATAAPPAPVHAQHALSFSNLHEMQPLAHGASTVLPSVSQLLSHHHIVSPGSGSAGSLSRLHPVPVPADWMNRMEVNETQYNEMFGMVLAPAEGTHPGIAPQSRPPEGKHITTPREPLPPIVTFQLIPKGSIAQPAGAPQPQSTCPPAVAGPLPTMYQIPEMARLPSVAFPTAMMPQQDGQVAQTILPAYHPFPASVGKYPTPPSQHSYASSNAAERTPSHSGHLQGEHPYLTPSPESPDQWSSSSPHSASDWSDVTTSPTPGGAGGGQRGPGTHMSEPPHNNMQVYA

[6] = biological target: Pro-neuregulin-1, membrane-bound isoform (Homo sapiens) (UniProt Q02297); test: small molecules binding neuregulin-1 protein – biochemical, small-molecule microarray, fluorescence 635/667, psychiatric disease protein project, primary screen (AID 1075); details: NRG1 binding, 635 nm fluorescence, higher = more signal;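 also: score combines 667 nm spot fluorescence with signal to noise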
Chain of Pro-neuregulin-1, membrane-bound isoform (Homo sapiens) (Q02297 whole entry, looked up, the tested form may be a part, canonical isoform): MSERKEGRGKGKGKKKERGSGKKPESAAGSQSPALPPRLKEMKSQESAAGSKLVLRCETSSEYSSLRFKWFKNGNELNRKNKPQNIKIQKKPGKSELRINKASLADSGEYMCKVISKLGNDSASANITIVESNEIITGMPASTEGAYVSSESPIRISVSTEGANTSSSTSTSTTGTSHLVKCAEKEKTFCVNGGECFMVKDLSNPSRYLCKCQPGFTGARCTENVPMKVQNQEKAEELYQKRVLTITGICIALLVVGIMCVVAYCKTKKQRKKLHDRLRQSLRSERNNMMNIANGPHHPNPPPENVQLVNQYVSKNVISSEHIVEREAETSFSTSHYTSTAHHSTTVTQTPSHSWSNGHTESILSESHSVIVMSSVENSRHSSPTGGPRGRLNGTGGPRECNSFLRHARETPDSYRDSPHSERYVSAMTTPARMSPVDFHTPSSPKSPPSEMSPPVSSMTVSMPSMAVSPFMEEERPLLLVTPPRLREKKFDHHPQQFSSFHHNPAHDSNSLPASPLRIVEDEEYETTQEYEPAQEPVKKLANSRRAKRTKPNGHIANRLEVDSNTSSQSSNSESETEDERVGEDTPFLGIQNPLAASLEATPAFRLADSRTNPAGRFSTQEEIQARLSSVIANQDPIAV

[7] = system: Neuregulin-1 EGF-like domain; test: small molecules binding NRG1 EGF domain – biochemical, small-molecule microarray, 635 nm fluorescence, primary screen (AID 1081); details: higher = more signal;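 also: binding of the protein to compounds printed on small-molecule microarray slides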
[8] = FRG1 expression reporter modulators in myotubes – cell-based, C2C12 myotubes, firefly/Renilla luciferase, luminescence, FRG1 inhibition for FSHD, primary screen (AID 1084); details: FRG1 promoter luciferase, higher = more signal, called active from +8 up or from −8 down
[9] = small molecules captured by biotinylated probe aFST – biochemical, small-molecule microarray, fluorescence 635/667, stem cell growth factor project, primary screen (AID 1086); details: higher = more signal;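 also: score merges 667 nm fluorescence with signal-to-noise of each printed compound spot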
[10] = binders of probe aHhip on microarray, primary screen, stem cell growth factor project, biochemical, small-molecule microarray, fluorescence 635/667 (AID 1087); details: higher = more signal;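 also: score merges spot fluorescence at 667nm with spot signal to noise ratio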

Compound	composite z-score [1]	composite z-score [2]	composite z-score [3]	composite z-score [4]	composite z-score [5]	composite z-score [6]	composite z-score [7]	z-score [8]	composite z-score [9]	composite z-score [10]
C=CCN(C(=O)C(c1cccs1)N(C(=O)/C=C\C(=O)O)c1c(Cl)cccc1CO)C(C)(C)C (stereo not given)	1.49 and 1.64	-1.2 and -1.76	-0.232 and -0.235	-1.69 and -1.27	-1.86 and -2.21	-0.732 and -1.05	-0.301 and -0.512	1.06 (inactive) and 1.34 (inactive)	-0.791 and -0.727	0.228 and -0.554
C=CCN(C(=O)C(c1cccs1)N(C(=O)/C=C\C(=O)O)c1c(Cl)cccc1CO)c1ccc(OC)cc1 (stereo not given)	1.98 and 1.01	-0.781 and -0.551	-0.228 and -0.0608	-1.56 and -0.737	-1.87 and -1.28	1.04 and -0.796	0.782 and 0.0793	0.284 (inactive) and 0.649 (inactive)	-1 and -0.362	-0.164 and -0.229
C=C(C)C(=O)OC[C@@H]1CN2[C@@H](CC[C@@H](C)[C@@H]2c2ccc(Br)cc2)C(=O)O1	-0.577	-0.275	-0.083	0.733	0.636	0.776	1.1	-0.889 (inactive)	0.129	-0.0645
C=CCN(C(=O)C1N(CCOCCO)C(=O)C2C(C(=O)O)C3C=CC21O3)c1ccc(OC)cc1 (stereo not given)	1.11 and 1.65	-1.59 and -1.21	-0.184 and -0.254	-0.719 and -1.97	-2.35 and -1.84	0.555 and 2.07	0.328 and 0.86	-0.408 (inactive) and -0.715 (inactive)	-0.654 and -0.932	-0.581 and -0.349
CC(C)C(=O)N[C@@H]1CCCN1C(=O)C=Cc1ccccc1	-0.46	0.323	-0.0781	0.405	0.99	0.208	1.07	-0.416 (inactive)	0.125	-0.0994
C=CCN(Cc1ccccc1)C(=O)C1N(c2c(Cl)cccc2CO)C(=O)C2C(C(=O)O)C3C=CC21O3 (stereo not given)	1.77 and 1.95	-1.28 and -0.799	-0.176 and -0.166	-1.74 and -0.702	-2.4 and -2.37	-1.18 and -0.797	-0.822 and -0.464	-1.05 (inactive) and 1.16 (inactive)	-0.877 and -0.563	-0.418 and -0.137
C=C[C@@H](OC)[C@H](O)c1ccc(O)c(F)c1	1.24 and 0.937	-0.598 and -1.38	-0.183 and -0.222	-0.609 and -0.315	-1.74 and -0.398	-0.725 and -0.815	-0.564 and -0.928	0.679 (inactive) and -0.707 (inactive)	-1.4 and -1.25	-0.0708 and -0.175
C=CCN(Cc1ccccc1)C(=O)C1N(CCOCCO)C(=O)C2C(C(=O)O)C3C=CC21O3 (stereo not given)	1.75 and 1.34	-1.1 and -1.84	-0.309 and -0.27	-2.7 and -1.09	-2.27 and -1.42	1.27 and 0.866	0.731 and 0.433	-0.91 (inactive) and -0.244 (inactive)	-1.06 and -1.03	-0.423 and -0.362
Cc1cc2c(nc1C)CCCN2CC(O)CN1CCCc2nc(-c3ccc(Br)cc3)ccc21 (stereo not given)	0.738 and 1.41	0.694 and 0.644	0.115 and 0.363	0.902 and 0.602	1.15 and 1.39	1.56 and 1.11	1.16 and 1.11	4.83 (inactive) and 2.39 (inactive)	0.916 and 0.891	0.968 and 2.11
COC(=O)C1=C(C)N(Cc2ccccc2)[C@]23O[C@](C(=O)OC)(C(=O)N2[C@@H]1c1ccccc1)[C@H]1CCCC(=O)[C@H]13	0.0353 and -0.148	0.383 and 1.06	-0.0333 and -0.0507	0.513 and 0.359	1.15 and 0.327	1.21 and -0.23	0.636 and -0.133	-1.02 (inactive) and 0.357 (inactive)	0.395 and 0.0869	0.186 and -0.236
CC(C)N1CC=CC23O[C@@H]4C=CCCOC(=O)C4[C@H]2C(=O)N(C(C)CO)[C@@H]3C1=O (stereo not given in full)	0.886 and 0.781	0.543 and -0.0534	-0.158 and -0.116	-1.39 and -0.751	-0.0092 and -0.882	2.21 and -0.35	0.958 and 0.694	-0.746 (inactive) and 0.0086 (inactive)	-0.828 and -0.509	-0.178 and 0.0176
C=CCN(Cc1ccccc1)C(=O)C(c1cccs1)N(C(=O)/C=C\C(=O)O)c1ccc(CCO)cc1 (stereo not given)	1.05 and 0.697	-1.89 and -1.8	-0.175 and -0.232	-1.05 and -0.73	-1.36 and -1.96	-0.789 and -0.264	1.25 and 1.43	0.0388 (inactive) and -0.725 (inactive)	-0.966 and -0.865	-0.369 and 0.205
CCOC(=O)[C@@H]1CC2O[C@]23C[C@@H]1C(=O)N1CCC[C@@H]1[C@H]3O[Si](C)(C)C(C)(C)C (stereo not given in full)	-0.224 and -0.287	-0.457 and -0.0006	-0.238 and -0.0048	-0.235 and -0.144	-1.08 and -0.312	-0.737 and -0.343	-1.07 and -0.585	-0.304 (inactive) and 0.333 (inactive)	-0.378 and 0.223	-0.207 and -0.231
C[C@@H](c1ccccc1)N1C(=O)[C@H]2[C@H]3[C@H](O)[C@H](O)CC(=O)[C@@H]3CC[C@H]2C1=O	-0.289	0.118	-0.0193	0.534	0.694	-0.0676	0.603	-1.06 (inactive)	0.435	-0.0672
CCOC(=O)CCN1C(=O)[C@H]2[C@H]3[C@H](O)[C@H](O)CC(=NNC(=O)OCC)[C@@H]3CC[C@H]2C1=O	-0.144	0.303	-0.0459	0.348	0.708	-0.388	-0.0801	0.142 (inactive)	0.62	-0.0994
C=C[C@@H](C)[C@H](O)c1ccc(O)c2ccccc12	-0.0835 and 0.0226	0.0628 and -0.136	-0.182 and -0.24	-0.455 and -0.788	-0.889 and -2.07	-0.0351 and -0.653	-0.728 and -0.279	-0.431 (inactive) and 0.2 (inactive)	-0.938 and -1.14	0.0373 and -0.261
